Laboratory results reported in PubChem BioAssay (NCATS).
Results filed as inconclusive are left out. Calls of active or inactive are those of the source. The call rests on the fitted dose curve; in most records, active means well fitted inhibition curve with a large enough effect; inconclusive means small, poorly fitted or top-dose-only effect; inactive means no such curve, though single readings can be large or run the other way.

Test: Primary qHTS for inhibitors of nuclear receptor binding SET domain protein 2 (NSD2) in an RCH-ACV wild type WT cells (2C) (AID 1645877); further: nearly all actives have a fitted effect of over 70% in size
Conditions: RCH-ACV (leukaemia line) NSD2 WT (2C) viability, CellTiter-Glo, 72 h; series mostly up to 44.9 µM
Source text: Assay Provider: Jonathan D. Licht, MD
University of Florida College of Medicine, Gainesville, FL
Mutations in epigenetic regulators are common in relapsed pediatric acute lymphoblastic leukemia (ALL). Here, we uncovered the mechanism underlying the relapse of ALL driven by an activating mutation of the NSD2 histone methyltransferase (p.E1099K). […] Correction of this mutation restored glucocorticoid sensitivity. The transcriptional response to glucocorticoids was blocked in NSD2 mutant cells due to depressed glucocorticoid receptor (GR) levels and the failure of glucocorticoids to autoactivate GR expression. […] Pre-treatment of NSD2 p.E1099K cell lines and PDX samples with PRC2 inhibitors reversed glucocorticoid resistance in vitro and in vivo.
High-throughput drug screening of isogenic RCH-ACV cell lines was performed at the National Center for Advancing Translational Science (NCATS), National Institutes of Health as previously described (1). Briefly, isogenic RCH-ACV NSD2 p.E1099K mutant (9B) and WT cells (2C) were plated at 500 cells/well in a 1536-well plate with a 72-hour incubation with compounds prior to addition of CellTiter-Glo to assess cell viability. NCATS libraries screened include: NPC, MIPE 5.0, Kinase and NPACT. To determine compound activity in the qHTS assay, the concentration-response data for each sample was plotted and modeled by a four-parameter logistic fit yielding IC50 and efficacy (maximal response) values. The area under the curve (AUC) of the dose-response curve ensures both efficacy (magnitude of cell killing) and potency (concentration that elicits cell killing) are accounted for in the analysis of activity.
1. Tobie D Lee, Olivia W Lee, Kyle R Brimacombe, Lu Chen, Rajarshi Guha, Sabrina Lusvarghi, Bethilehem G Tebase, Carleen Klumpp-Thomas, Robert W Robey, Suresh V Ambudkar, Min Shen, Michael M Gottesman, Matthew D Hall. A High-Throughput Screen of a Library of Therapeutics Identifies Cytotoxic Substrates of P-glycoprotein. Mol Pharmacol. 2019, Nov;96(5):629-640.
On the % scale 0 is the no-effect control and ±100 the full control effect.

| Molecule | Potency | activity change, negative = cell killing |
| --- | --- | --- |
| C[C@H]1CC2[C@@H]3CCC4=CC(=O)C=C[C@]4(C)[C@@]3(F)[C@@H](O)C[C@]2(C)[C@@]1(O)C(=O)CO (stereo not given in full) | 0.105 µM (active) | – |
| CC(=O)N[C@H]1[C@H](O[C@@H]2c3ccc(c(Cl)c3)Oc3cc4cc(c3O[C@@H]3O[C@H](CO)[C@@H](O)[C@H](O)[C@H]3NC(=O)CCCCCCCC(C)C)Oc3ccc(cc3Cl)C[C@H]3NC(=O)[C@H](N)c5ccc(O)c(c5)Oc5cc(O)cc(c5)[C@H](NC3=O)C(=O)N[C@H]4C(=O)N[C@H]3C(=O)N[C@@H]2C(=O)N[C@@H](C(=O)O)c2cc(O)cc(O[C@H]4O[C@H](CO)[C@@H](O)[C@H](O)[C@@H]4O)c2-c2cc3ccc2O)O[C@H](CO)[C@@H](O)[C@@H]1O | inactive | – |
| CC(=O)N1c2ccc(-c3ccc(C(=O)O)cc3)cc2[C@H](Nc2ccc(Cl)cc2)C[C@@H]1C | 0.0934 µM (active) | – |
| COCCNc1cc(NC(=O)N2CCCc3cc(CN4CCN(C)CC4=O)c(C=O)nc32)ncc1C#N | – | 2.96% [at 9.23 µM] (inactive) |
| C=CC(=O)N1CC/C(=C\c2ccc(F)c([N+](=O)[O-])c2)C(=O)/C(=C/c2ccc(F)c([N+](=O)[O-])c2)C1 | 0.059 µM (active) | – |
| CN(Cc1cccs1)c1ncnc2ccc(-c3ccc4c(c3)OCO4)cc12 | 20.6 µM (active) | – |
| Cc1c(F)cccc1NC(=O)Nc1ccc(Cl)c(S(=O)(=O)[C@H]2CCCNC2)c1O | inactive | – |
| O=C(NO)c1cnc(NC2(c3cccc(F)c3)CCCCC2)nc1 | 14.8 µM (active) | – |
| C[C@@]1(c2ncncc2F)NC(=O)c2cc(-c3cn[nH]c3)ccc21 | 14.8 µM (active) | – |
| CCNC(=O)Nc1ccc(Oc2ncnc(N)c2/C=N/OC)cc1Cl | 16.6 µM (active) | – |
| COC1=C2C[C@H](C)C[C@H](OC)[C@H](O)[C@@H](C)/C=C(/C)[C@H](OC(N)=O)[C@@H](OC)/C=C\C=C(\C)C(=O)NC(=CC1=O)C2=O | inactive | – |
| Cc1c(NC(=O)c2cc(C(N)=O)nc3cc(F)ccc23)c(C(F)(F)F)nn1Cc1ccc(C(C)(C)C)cc1 | inactive | – |
| CN1C(=O)N[C@H](Cc2c[nH]c3c(Cl)cccc23)C1=O | inactive | – |
| O=C1CC(c2c[nH]c3ccc(F)cc23)C(=O)N1 (stereo not given) | inactive | – |
| O=C(NO)c1ccc(C2=Nc3ccccc3Oc3ccccc32)cc1 | 2.63 µM (active) | – |
| COc1cc(=C2C=c3ccccc3=N2)[nH]/c1=C/c1[nH]c(C)cc1C | inactive | – |
| COc1nc(N)nc2c1ncn2C1OC(CO)C(O)C1O (stereo not given) | 4.68 µM (active) | – |
| Ac-PHSCN-NH2 | 23.5 µM (active) | – |
| Nc1nc(F)nc2c1ncn2[C@@H]1O[C@H](COP(=O)(O)O)[C@@H](O)[C@@H]1O | 1.86 µM (active) | – |
| C[C@H](NC(=O)[C@H]1NCC[C@@H]1O)c1ccc(-c2noc(CCC3CCCC3)n2)cc1 | inactive | – |

| Molecule | Potency | activity change, negative = cell killing |
| --- | --- | --- |
| C[C@]12CCC3=C4CCC(=O)C=C4CC[C@H]3[C@@H]1CC[C@@]2(O)CC#N | inactive | – |
| C=C1CCC[C@]2(C)C=C3OC(=O)C(C)=C3C[C@@H]12 | inactive | – |
| Cc1[nH]cnc1CN1CCN(C(=O)N[C@@H](CC(C)C)C(=O)O)[C@@H](Cc2ccccc2)C1=O | inactive | – |
| CCN(CC)CCNc1ccc(C)c2sc3ccccc3c(=O)c12 | 5.25 µM (active) | – |
| CCCNC(=O)c1cn2ncnc(Nc3cc(C(=O)NC4CC4)ccc3C)c2c1C | inactive | – |
| C[C@@H]1CC(=O)Nc2cccc(-c3ccc4c(c3)c(-c3cnn(C)c3)nn4C)c2N1 | 0.662 µM (active) | – |
| C[C@@H]1CC(=O)Nc2cccc(-c3cnn(C(C)(C)C)c3)c2N1 | 5.9 µM (active) | – |
| O=C(CCCCCCC(=O)N/N=C/c1ccc(N(c2ccccc2)c2ccccc2)cc1)NO | 1.48 µM (active) | – |
| CO[C@H]1/C=C/O[C@@]2(C)Oc3c(C)c(O)c4c(O)c(c(/C=N\N5CCN(C6CCCC6)CC5)c(O)c4c3C2=O)NC(=O)/C(C)=C\C=C\[C@H](C)[C@H](O)[C@@H](C)[C@@H](O)[C@@H](C)[C@H](OC(C)=O)[C@@H]1C | 20.9 µM (active) | – |
| C[C@@H]1C(=O)OC2[C@H](O)[C@]34[C@H]5C[C@@H](C(C)(C)C)[C@]36[C@@H](OC(=O)[C@@H]6O)O[C@@]4(C(=O)O5)[C@]21O (stereo not given in full) | inactive | – |
| CCC(C)CNCC(=O)N1CCc2sccc2C1c1cccc(C)n1 (stereo not given) | inactive | – |
| CCO[C@@H]1OC(=O)C[C@@H]1NC(=O)[C@@H]1CCCN2C(=O)CC[C@H](NC(=O)c3nccc4ccccc34)C(=O)N12 | inactive | – |
| CN(C)C[C@@H]1CCn2cc(c3ccccc32)C2=C(C(=O)NC2=O)c2cn(c3ccccc23)CCO1 | 6.61 µM (active) | – |
| Cc1ccc(NC(=O)NCc2ccc3c(c2)CN(C2CCC(=O)NC2=O)C3=O)cc1Cl (stereo not given) | 0.0012 µM (active) | – |
| CC(=O)O/N=C1\C(=O)N(Cc2cc(Cl)ccc2Cl)c2ccc(Cl)cc21 | 4.17 µM (active) | – |
| CO[C@H]1/C=C/O[C@@]2(C)Oc3c(C)c(O)c4c(O)c(c5c(nc6cc(C)ccn65)c4c3C2=O)NC(=O)/C(C)=C\C=C\[C@H](C)[C@H](O)[C@@H](C)[C@@H](O)[C@@H](C)[C@H](OC(C)=O)[C@@H]1C | 23.5 µM (active) | – |
| CC1(C)OC2=C(C(=O)c3ccccc3C2=O)[C@H](NCc2ccccc2)[C@@H]1O | 6.61 µM (active) | – |
| C=C1C[C@@H]2CC[C@@]34C[C@H]5O[C@H]6[C@@H](O3)[C@H]3O[C@H](CC[C@@H]3O[C@H]6[C@H]5O4)CC(=O)C[C@@H]3[C@@H](OC)[C@@H](C[C@H](O)CN)O[C@H]3C[C@H]3O[C@@H](CC[C@@H]1O2)C[C@@H](C)C3=C | 0.0011 µM (active) | – |
| CN(C)CCNC(=O)NC[C@H]1CC[C@@H]2[C@H](O1)c1cc(C(F)(F)F)ccc1N[C@H]2c1ccccc1 | 0.417 µM (active) | – |
| O=C(O)c1ccccc1-c1ccc(/C=c2\sc3nc4cc(Br)cnc4n3c2=O)o1 | inactive | – |
